In the supplement of paper PMC7156485:

test system: TDF; assay: H1.0 immunofluorescence intensity relative to DMSO (% of DMSO); higher = stronger H1.0 induction, active = 120 or more; details: concentration: 10 µM; 24 h
How it was run: (§1)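 HCC1569 and TDF cells (800 per well, 384-well plates, RPMI with 10% FBS) were treated with compounds at 10 µM for 24 h at 37 °C, in triplicate. Cells were fixed in 3.7% formaldehyde and stained with a rabbit anti-H1.0 antibody, an AlexaFluor 647 secondary and DAPI; six fields per well were imaged at ×10. H1.0 nuclear intensity or cell number is expressed as percent of the plate DMSO control, taking the median of replicates. HCC1569 values were smoothed for positional effects.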
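Note: TDF is a line of transformed human dermal fibroblasts of mesenchymal origin.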

H1.0 immunofluorescence intensity, inactive:
CC1CNc2c(cccc2S(=O)(=O)N[C@@H](CCCN=C(N)N)C(=O)N2CC[C@@H](C)C[C@@H]2C(=O)O)C1.O (some centres not stated) 89.5
O=C1Nc2cc(Br)ccc2C1=C1N=c2ccccc2=C1NO [GSK-3 Inhibitor IX] 112
O=[N+]([O-])c1ccc([O-])c(OS(=O)(=O)[O-])c1.[K+].[K+] [dipotassium 5-nitro-2-oxidophenyl sulfate] 90.9
CC(C)Cn1c(=O)n(C)c(=O)c2[nH]cnc21 [3-Isobutyl-1-methylxanthine] 90.5
Cc1ccc(Cl)c(Nc2ccccc2C(=O)[O-])c1Cl.[Na+] [Meclofenamic acid sodium] 90.8
Cl.Clc1ccc2nsnc2c1NC1=NCCN1 [Tizanidine.HCl] 104
COc1cc(C)c(C=CC(C)=CC=CC(C)=CC(=O)O)c(C)c1C [Acitretin] 90.1

test system: HCC1569; assay: H1.0 immunofluorescence intensity relative to DMSO (% of DMSO); higher = stronger H1.0 induction, active = 140 or more; details: concentration: 10 µM; 24 h
How it was run: as §1

H1.0 immunofluorescence intensity, active:
CCN(CC)C(=O)c1ccc(Nc2nc(OCC3CCCCC3)c3[nH]cnc3n2)cc1 [Cdk2 Inhibitor IV,                 NU6140] 158
O=C1Nc2cc(Br)ccc2C1=C1N=c2ccccc2=C1NO [GSK-3 Inhibitor IX] 222

H1.0 immunofluorescence intensity, inactive:
COc1ccc(C(=O)/C(Cc2cc(OC)c(OC)c(OC)c2)=C(\C(=O)[O-])c2ccc3c(c2)OCO3)cc1.[Na+] 103
N#CC(=Cc1ccc(O)c(O)c1)C(=O)NCCc1ccccc1 [Tyrphostin AG 698] 119
CC(C)COCC(CN(Cc1ccccc1)c1ccccc1)N1CCCC1.Cl (configuration not stated) [Bepridil.HCl] 99.1
C=C1C(=CC=C2CCCC3(C)C2CCC3C(C)C=CC(O)C2CC2)CC(O)CC1O (configuration not stated) [Calcipotriene] 115
CCN1C(=O)C=CC1=O [N-Ethylmaleimide] 91.7
O=C(O)c1cc2cc(F)ccc2[nH]1 [5-Fluoroindole-2-carboxylic acid] 98.6
C#Cc1cccc(Nc2ncnc3cc(OCCOC)c(OCCOC)cc23)c1 [Erlotinib] 108
CCCCCCCCCCCCCCCC(=O)O [Hexadecanoic acid] 97.9
CCC(=O)OC1(C(=O)SCF)C(C)CC2C3CC(F)C4=CC(=O)C=CC4(C)C3(F)C(O)CC21C (configuration not stated) 116
CCCCCCCCCCCCCCCCCCCC(=O)O [Eicosanoic acid] 101
CCCOc1cc2c(cc1\C(C)=C/C=C/C(C)=C/C(=O)O)C(C)(C)CCC2(C)C 95.9
CC(NC(=O)C(C#N)=Cc1ccc(O)c(O)c1)c1ccccc1 (configuration not stated) [Tyrphostin AG 527] 107
Cl.NCC1OC(C23CC4CC(CC(C4)C2)C3)Cc2c1ccc(O)c2O (configuration not stated) 129
CN(C)CCC=C1c2ccccc2COc2ccc(CC(=O)O)cc21 [Olopatadine] 102
CCCCCC#CCC#CCC#CCC#CCCCC(=O)O [5,8,11,14-Eicosatetraynoic acid] 103
NC(C(=O)NC1C(=O)N2C(C(=O)O)=C(Cl)CSC12)c1ccccc1 (configuration not stated) [Cefaclor] 85.8
Cn1sc(=O)n(Cc2ccccc2)c1=O [GSK-3b Inhibitor I] 134
CCCCCCCCC=CCC=CCC=CCCCC(=O)O [5(Z), 8(Z), 11(Z)-Eicosatrienoic Acid] 97.8
Fc1ccc(-c2c3cccc(C(F)(F)F)c3nn2Cc2ccc(F)cc2Cl)cc1 102
CCCCCCCCCCCCCCCC(O)C(N)CO (racemic) [DL-erythro-Dihydrosphingosine] 96.9
CC12CCC3c4ccc(O)cc4CCC3C1CCC2O (stereo not drawn) [beta-Estradiol] 95.3
CC(C)(ON=C(C(=O)NC1C(=O)N2C(C(=O)[O-])=C(C[n+]3ccccc3)CSC12)c1csc(N)n1)C(=O)O (configuration not stated) [Ceftazidime] 108
NS(=O)(=O)c1cc2c(cc1Cl)NC=NS2(=O)=O [Chlorothiazide] 94
NC(N)=NCCC[C@H](N)C(=O)O [L-Arginine] 98.6
CCC(=O)OC1(C(=O)CCl)C(C)CC2C3CCC4=CC(=O)C=CC4(C)C3(F)C(O)CC21C (configuration not stated) [Clobetasol Propionate] 100
Cl.Nc1c2c(nc3ccccc13)CCCC2 [9-Amino-1,2,3,4-tetrahydroacridine hydrochloride] 94.2
CN1c2ccccc2C(=O)N2CCc3c([nH]c4ccccc34)C21 (configuration not stated) [Evodiamine] 123
Cl.Clc1cccc(Cl)c1NC1=NCCN1 [Clonidine hydrochloride] 90
CCCCCCCCCCCC(=O)O [Dodecanoic acid] 101
O=C1CC(c2ccc(O)cc2)Oc2cc(OC3OC(CO)C(O)C(O)C3O)cc(O)c21 (configuration not stated) [Narigenin-7-O-glucoside] 86.5
CCCC1OC2CC3C4CCC5=CC(=O)C=CC5(C)C4C(O)CC3(C)C2(C(=O)CO)O1 (configuration not stated) [Budesonide] 96.4
CC(c1cc2ccccc2s1)N(O)C(N)=O (configuration not stated) [Zileuton] 101
CC1CNc2c(cccc2S(=O)(=O)N[C@@H](CCCN=C(N)N)C(=O)N2CC[C@@H](C)C[C@@H]2C(=O)O)C1.O (some centres not stated) 105
O=[N+]([O-])c1ccc([O-])c(OS(=O)(=O)[O-])c1.[K+].[K+] [dipotassium 5-nitro-2-oxidophenyl sulfate] 100
CC(C)Cn1c(=O)n(C)c(=O)c2[nH]cnc21 [3-Isobutyl-1-methylxanthine] 88.2
Cc1ccc(Cl)c(Nc2ccccc2C(=O)[O-])c1Cl.[Na+] [Meclofenamic acid sodium] 101
Cl.Clc1ccc2nsnc2c1NC1=NCCN1 [Tizanidine.HCl] 83.4
COc1cc(C)c(C=CC(C)=CC=CC(C)=CC(=O)O)c(C)c1C [Acitretin] 126
